Experimental findings from PubChem BioAssay AID485353 (National Center for Advancing Translational Sciences (NCATS), 2010) are described below.

The structures appear in SMILES notation. The whole screen tested about 330,000 compounds, of which about 610 (0.18%) were called active. Roughly 2% stayed inconclusive and do not appear here. The call rests on the fitted dose curve. The list comes from a sample in which actives are over-represented; it also holds similar structures and randomly drawn compounds. Entries that show only a call come without a potency.
Potency means the concentration at half of the fitted maximal effect.

This test in a line: qHTS of Yeast-based Assay for SARS-CoV PLP. Further: nearly all actives have a fitted effect of over 55% in size. The following applies: S. cerevisiae expressing SARS-CoV PLpro; Potency: growth rescue; series mostly up to 32.9 µM. In general terms: In qHTS, concentration-response curves come from the screen itself.
For `CCCN(CC1COc2ccccc2O1)C(=S)Nc1ccc(C)cc1` (configuration not stated), the Potency entry is “inactive”. Next, `CCOC(=O)N1CCN(C(c2cccnc2)c2ccc3cccnc3c2O)CC1` (configuration not stated): 11.2 µM (active); `COC(=O)c1cc(OC)c(OC)cc1NC(=O)CSc1ccc(C)cc1`: “inactive”. Regarding `Cc1cc2ccccc2n2c(SCC(=O)N3CCN(C(=O)c4ccco4)CC3)nnc12`, the Potency entry was “inactive”. For the compound `S=C(NCC1COc2ccccc2O1)Nc1ccc(Br)cc1` (configuration not stated), the Potency result was “inactive”.

For the compound `CN(Cc1ccc2nsnc2c1)Cc1nc(Cc2cccc(F)c2)no1`, the Potency result was “inactive”. Next, `COc1cc(N2CCCC2)c(OC)cc1/C=C(/C#N)c1cccc(Br)c1`: “inactive”. Next, `CC1CC(C)CN(C/C=C/c2ccccc2[N+](=O)[O-])C1` (configuration not stated): “inactive”. Next, `COc1cccc(NC(=S)NC(=O)c2c(Cl)c(C)nn2C)c1`: “inactive”; `Cc1nc2ccc(C(=O)N/N=C/c3ccc(O)cc3)cc2[nH]1`: “inactive”.

For `COc1ccc(NC(=O)C(NC(C)=O)C(=O)NCc2ccccc2Cl)cc1` (configuration not stated), the Potency entry is “inactive”. Next, `O=C(CSc1ncnc2c1cnn2CCc1ccccc1)Nc1ccc(F)cc1`: “inactive”; `COc1ccc(Br)cc1/C=N/NC(=O)c1cccc(S(=O)(=O)N2CCOCC2)c1`: “inactive”. Next, `Cc1ccc(N=C2NC(=O)/C(=C/C=C/c3ccco3)S2)cc1C`: “inactive”. Next, `CCOC(=O)c1c(N)sc2c1CCCC2=O`: “inactive”; `COc1ccc(NC(=O)Cn2cc(C(=O)c3ccncc3)c(=O)c3cc(C)ccc32)cc1Cl`: “inactive”; `COc1ccc(CCN2CC(C(=O)NCCN3CCNC3=O)CCC2=O)cc1` (configuration not stated): “inactive”.

`CC(=O)Nc1cccc2c1[n+]([O-])c(C)c(C)[n+]2[O-]`: the Potency result is “inactive”.

For `Nc1nonc1-n1nnc(C(=O)N/N=C/c2c[nH]c3ccccc23)c1-c1ccccc1`, the Potency entry is “inactive”. Next, `CCCCc1ccc(NC(=O)CN2C(=O)NC(Cc3ccccc3)C2=O)cc1` (configuration not stated): “inactive”; `CCN(C(=O)c1ccc(Br)cc1)c1ccccc1`: “inactive”. Turning to `COc1ccc(CCNC(=O)COC(=O)c2ncc(Cl)c(Cl)c2Cl)cc1OC`, the Potency entry is “inactive”. Next, `CCCCNC(=O)N(O)C1N(/N=C/c2ccccc2O)C(=S)SC1(C)C` (configuration not stated): “inactive”. Next, `CC(C)C(C)NC(=O)COc1nc2ccccc2nc1N(C)C1CCCCC1` (configuration not stated): “inactive”; `CCC(=O)Nc1nc(OC)cc(OC)n1`: “inactive”; `Cc1cc(C(=O)N/N=C/c2cc([N+](=O)[O-])cc(C)c2O)n[nH]1`: 4.47 µM (active).

Regarding `CC1(C)C2CCC1(CS(=O)(=O)NCCc1c[nH]c3ccccc13)C(=O)C2` (configuration not stated), the Potency result is “inactive”. Next, `COC(=O)C[n+]1cccc2ccccc21`: “inactive”; `COC(=O)C1(C)NC(c2ccc(C)cc2)C2C(=O)N(c3ccc(F)cc3)C(=O)C21` (configuration not stated): “inactive”; `COc1cc(C2C(C(=O)OCCC#N)=C(C)NC3=C2S(=O)(=O)c2ccccc23)cc(OC)c1OC` (configuration not stated): “inactive”. Next, `CCCCCOc1ccc(/C=C/C(=O)NCCc2nc3ccccc3[nH]2)cc1OC`: “inactive”; `c1ccc2cc3c(NCCN4CCOCC4)ccnc3cc2c1`: “inactive”; `CC(C)CC(=O)c1c[nH]c(C(=O)NCc2ccccc2)c1`: “inactive”. Next, `COc1ccc(-c2[nH]ncc2/C=N/NC(=O)c2cc(Br)ccc2O)c(OC)c1`: “inactive”; `CC(C)=C1C2CCC1C1C(=O)N(NC(=O)c3ccco3)C(=O)C21` (configuration not stated): 2.82 µM (active). On to `Cc1ccc(C(=O)COC(=O)CCN2C(=O)C3C4CC(C(Br)C4Br)C3C2=O)cc1` (configuration not stated), for which the Potency is 12.6 µM (active).

On to `O=C(NCCCCCCCCCNC(=O)C(F)(F)F)C(F)(F)F`, for which the Potency result is “inactive”. On to `O=C(CCl)N(Cc1cccc([N+](=O)[O-])c1)c1cccc(Cl)c1`, for which the Potency entry is “inactive”. Next, `COc1ccc(C2N=C(N)N=C(N)N2c2ccccc2)cc1OC` (configuration not stated): “inactive”. With `Cc1cc(OCCOc2cccc3cccnc23)c(C)cc1Cl`, the Potency result is “inactive”. As for `CCOC(=O)c1sc(/N=C/C2=C(O)CC(C)(C)CC2=O)c(C(=O)OCC)c1C`, the Potency result was “inactive”. Next, `Cc1cccc(C)c1NC1=NC(=S)N(c2ccc(N(C)C)cc2)C1(C)C`: “inactive”; `O=C(CNC(=O)C12CC3CC(CC(C3)C1)C2)OCC(=O)N1CCCCC1`: “inactive”; `Cc1ccccc1Cn1nc(C)c(NC(=O)C(F)(F)F)c1C`: “inactive”.

For the compound `CCc1cccc2c3c([nH]c12)C(CC)(CC(=O)O)OCC3` (configuration not stated), the Potency is 20 µM (active).

For the compound `CC(C)CCNC(=O)C1CCCN(S(=O)(=O)c2ccc(F)cc2)C1` (configuration not stated), the Potency result was “inactive”. Next, `CCCCN(CC(=O)Nc1cccc(S(=O)(=O)N2CCCC2)c1)Cc1nc2ccccc2c(=O)[nH]1`: “inactive”; `CCc1cccc2c(C#N)cn(CC(=O)N3CCOCC3)c12`: “inactive”; `COc1ccc2ccccc2c1/C=N/NC(=O)c1cc(C)[nH]n1`: “inactive”. For the compound `CC1CN(C(=S)SCC(=O)c2ccccc2)CC(C)O1` (configuration not stated), the Potency is 10 µM (active). Next, `O=S(=O)([N-]c1nc2ccccc2nc1-[n+]1ccc(Cc2ccccc2)cc1)c1ccc(Br)s1`: “inactive”; `O=C(NC1CCN(C(=S)NCc2ccco2)CC1)c1ccc(F)cc1`: “inactive”; `O=c1[nH]c2ccc(S(=O)(=O)N3CCCC3)cc2[nH]1`: “inactive”. Next, `CCOC(=O)CN1C(=O)N[C@@H](c2ccc(Br)cc2)C(C(C)=O)=C1C`: “inactive”. Next, `Cc1cc2c(cc1S(=O)(=O)CCC(=O)NCc1ccccc1)OCC(=O)N2`: “inactive”; `O=C(OCc1cn(-c2ccc(Cl)c(Cl)c2)nn1)c1ccccc1Cl`: “inactive”; `O.O.O.O=S(=O)([O-])OC[C@H]1O[C@@H](O[C@]2(COS(=O)(=O)[O-])O[C@H](OS(=O)(=O)[O-])[C@@H](OS(=O)(=O)[O-])[C@@H]2OS(=O)(=O)[O-])[C@H](OS(=O)(=O)[O-])[C@@H](OS(=O)(=O)[O-])[C@@H]1OS(=O)(=O)[O-].[Al]`: “inactive”.

In the case of `CC(C)CNC(=O)C1CCCN(S(=O)(=O)c2ccc(-n3cnnn3)cc2)C1` (configuration not stated), the Potency entry is “inactive”. Next, `CCN(CC)S(=O)(=O)c1ccc2nc(CSc3nnnn3-c3ccc(O)cc3)[nH]c2c1`: “inactive”. For `COc1ccc2cc(-c3[nH]ncc3CNCCn3nc(C)cc3C)ccc2c1`, the Potency result is “inactive”. Next, `Cc1ccc(S(=O)(=O)N2[C@@H](c3cccc(Cl)c3)C(C(=O)O)=CC[C@H]2c2ccc(Cl)c(Cl)c2)cc1`: “inactive”; `S=c1[nH]c(-c2cccs2)cn1-c1ccccc1`: 11.2 µM (active); `Cc1cccc(N2O[C@H]3C=CC2CCCC3)n1`: “inactive”.

For the compound `CC12CCC(C(=O)N(NC(=O)c3ccccc3O)C1=O)C2(C)C` (configuration not stated), the Potency is 2.82 µM (active). Turning to `COc1ccc(N(CCC#N)S(=O)(=O)c2ccc(Cl)cc2)cc1`, the Potency result was “inactive”.

Turning to `CN(C)c1ccc(C(=S)N2CCN(C(=S)Nc3ccc(Cl)cc3)CC2)cc1`, the Potency entry is “inactive”.

As to `Cn1c(=O)n(C)c2cc(CNc3ccc(N4CCOCC4)c(C(=O)O)c3)ccc21`, the Potency result was “inactive”.
